Assay in all cases: DAPPL (digital affinity profiling via proximity ligation, sequencing); 10 mM Tris-HCl pH 7.5, 50 mM NaCl, 1 mM DTT, 4% glycerol, room temperature, 30 min; GST-TFs on glutathione beads, 16-mer random dsDNA library, 0.1% formaldehyde crosslink after washing; high values mean tight binding
Conditions in all cases: protein: recombinant; tags: N-terminal GST; dsDNA, one strand shown

For one assay, the target named is T1, FLI1 (Homo sapiens, UniProt Q01543 1-452).
T1 sequence: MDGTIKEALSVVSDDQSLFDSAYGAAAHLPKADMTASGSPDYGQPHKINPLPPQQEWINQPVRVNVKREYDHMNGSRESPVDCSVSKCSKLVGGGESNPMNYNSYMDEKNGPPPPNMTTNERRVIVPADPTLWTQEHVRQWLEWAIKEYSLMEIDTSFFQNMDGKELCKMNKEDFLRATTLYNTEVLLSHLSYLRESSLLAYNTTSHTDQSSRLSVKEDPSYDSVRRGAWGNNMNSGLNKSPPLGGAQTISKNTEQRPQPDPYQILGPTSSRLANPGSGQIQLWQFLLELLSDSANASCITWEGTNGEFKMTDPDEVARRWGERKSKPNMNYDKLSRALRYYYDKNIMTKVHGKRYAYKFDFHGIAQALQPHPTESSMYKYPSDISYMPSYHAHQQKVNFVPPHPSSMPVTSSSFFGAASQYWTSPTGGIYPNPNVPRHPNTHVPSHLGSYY
The method in brief: (§1)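 Sequencing on an Illumina NextSeq500 followed washing, crosslinking with 0.1% formaldehyde, proximity ligation (BsaI/T4 ligase, 1 h, 37 °C) and PCR amplification of pools that had been incubated for 30 min at room temperature with 200 nmole of a random double-stranded 16-mer DNA library in Tris/NaCl/DTT/glycerol buffer. Each pool held DNA-barcoded human transcription factors, expressed in yeast as GST fusions and captured on glutathione beads, plus a tag-only sample. Binding signal is a hexamer's read frequency for a factor divided by its frequency in the tag-only sample.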

Another assay deals with T2, ELK1 (Homo sapiens, UniProt P19419 1-428).
T2 sequence: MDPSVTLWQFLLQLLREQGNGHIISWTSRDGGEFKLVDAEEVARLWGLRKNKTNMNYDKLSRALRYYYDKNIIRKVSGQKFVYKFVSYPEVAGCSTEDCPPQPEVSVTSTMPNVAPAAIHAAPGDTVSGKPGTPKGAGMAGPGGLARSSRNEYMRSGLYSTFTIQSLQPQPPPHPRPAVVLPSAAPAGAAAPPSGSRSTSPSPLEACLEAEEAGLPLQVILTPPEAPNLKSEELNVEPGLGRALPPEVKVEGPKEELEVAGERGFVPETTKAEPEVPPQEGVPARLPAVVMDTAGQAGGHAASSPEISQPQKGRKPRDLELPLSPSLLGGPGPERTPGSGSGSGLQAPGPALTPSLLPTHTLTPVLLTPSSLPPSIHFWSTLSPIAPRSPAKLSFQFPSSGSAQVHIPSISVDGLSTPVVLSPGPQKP
The method in brief:
as §1

The next assay addresses T3, GABPA (Homo sapiens, UniProt Q06546 1-454).
T3 sequence: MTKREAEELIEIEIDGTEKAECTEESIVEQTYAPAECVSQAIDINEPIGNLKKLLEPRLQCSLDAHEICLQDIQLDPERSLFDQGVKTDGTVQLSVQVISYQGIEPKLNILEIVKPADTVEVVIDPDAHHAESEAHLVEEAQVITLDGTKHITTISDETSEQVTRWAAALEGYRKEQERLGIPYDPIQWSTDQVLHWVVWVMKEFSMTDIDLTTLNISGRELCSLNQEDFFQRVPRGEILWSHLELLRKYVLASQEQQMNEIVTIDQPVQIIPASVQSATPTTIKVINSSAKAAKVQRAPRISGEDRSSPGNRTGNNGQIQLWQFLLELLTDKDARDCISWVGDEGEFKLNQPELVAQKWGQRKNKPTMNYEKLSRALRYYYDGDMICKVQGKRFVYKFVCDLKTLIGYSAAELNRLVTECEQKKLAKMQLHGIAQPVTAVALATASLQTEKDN
The method in brief: as §1

The next assay has as its target T4, ERG (Homo sapiens, UniProt P11308 1-479).
T4 sequence: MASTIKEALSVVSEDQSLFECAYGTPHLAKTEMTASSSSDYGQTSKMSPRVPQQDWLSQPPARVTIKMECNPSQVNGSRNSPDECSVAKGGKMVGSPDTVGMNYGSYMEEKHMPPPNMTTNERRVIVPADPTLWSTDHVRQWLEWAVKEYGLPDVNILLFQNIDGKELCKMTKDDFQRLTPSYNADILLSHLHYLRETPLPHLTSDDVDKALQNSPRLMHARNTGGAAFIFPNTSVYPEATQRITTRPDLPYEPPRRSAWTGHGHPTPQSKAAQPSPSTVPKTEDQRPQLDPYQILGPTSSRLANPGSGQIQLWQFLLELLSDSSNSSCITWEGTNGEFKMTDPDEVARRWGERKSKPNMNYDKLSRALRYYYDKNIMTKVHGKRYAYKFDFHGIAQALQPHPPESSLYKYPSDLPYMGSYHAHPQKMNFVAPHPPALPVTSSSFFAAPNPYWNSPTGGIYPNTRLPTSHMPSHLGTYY
The method in brief: as §1

For a further assay, the target named is ELF1 (Homo sapiens, UniProt P32519 1-619). The method in brief: as §1
Chain of ELF1 (P32519 whole entry): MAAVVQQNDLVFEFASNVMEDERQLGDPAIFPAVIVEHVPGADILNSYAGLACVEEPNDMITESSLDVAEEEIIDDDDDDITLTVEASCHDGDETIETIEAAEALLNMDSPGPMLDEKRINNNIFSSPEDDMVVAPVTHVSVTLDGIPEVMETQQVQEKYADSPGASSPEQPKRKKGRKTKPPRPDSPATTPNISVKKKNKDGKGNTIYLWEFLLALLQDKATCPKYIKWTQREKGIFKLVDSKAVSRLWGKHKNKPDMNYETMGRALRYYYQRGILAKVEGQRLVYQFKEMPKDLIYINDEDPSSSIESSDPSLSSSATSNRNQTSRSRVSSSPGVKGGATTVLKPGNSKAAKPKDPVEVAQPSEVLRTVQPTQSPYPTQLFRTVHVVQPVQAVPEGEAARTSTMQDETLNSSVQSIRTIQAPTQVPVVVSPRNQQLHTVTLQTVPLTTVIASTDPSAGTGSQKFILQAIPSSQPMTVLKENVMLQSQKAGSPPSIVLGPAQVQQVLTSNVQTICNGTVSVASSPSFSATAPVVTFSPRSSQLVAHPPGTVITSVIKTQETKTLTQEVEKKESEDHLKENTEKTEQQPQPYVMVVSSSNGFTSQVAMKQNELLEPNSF
Another assay deals with T5, EHF (Homo sapiens, UniProt Q9NZC4 1-300).
T5 sequence: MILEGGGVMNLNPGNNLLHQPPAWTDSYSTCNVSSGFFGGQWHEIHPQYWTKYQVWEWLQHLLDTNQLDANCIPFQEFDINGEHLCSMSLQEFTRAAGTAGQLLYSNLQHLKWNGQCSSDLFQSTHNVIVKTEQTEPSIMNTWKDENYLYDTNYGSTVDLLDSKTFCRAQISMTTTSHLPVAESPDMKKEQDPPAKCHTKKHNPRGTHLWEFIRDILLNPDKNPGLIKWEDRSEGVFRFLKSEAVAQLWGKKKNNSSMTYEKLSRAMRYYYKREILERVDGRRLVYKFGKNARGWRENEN
The method in brief: as §1

A further assay concerns the target SPIB (Homo sapiens, UniProt Q01892 1-262). The method in brief:
as §1

A further assay has as its target T6, ELK3 (Homo sapiens, UniProt P41970 1-407).
T6 sequence: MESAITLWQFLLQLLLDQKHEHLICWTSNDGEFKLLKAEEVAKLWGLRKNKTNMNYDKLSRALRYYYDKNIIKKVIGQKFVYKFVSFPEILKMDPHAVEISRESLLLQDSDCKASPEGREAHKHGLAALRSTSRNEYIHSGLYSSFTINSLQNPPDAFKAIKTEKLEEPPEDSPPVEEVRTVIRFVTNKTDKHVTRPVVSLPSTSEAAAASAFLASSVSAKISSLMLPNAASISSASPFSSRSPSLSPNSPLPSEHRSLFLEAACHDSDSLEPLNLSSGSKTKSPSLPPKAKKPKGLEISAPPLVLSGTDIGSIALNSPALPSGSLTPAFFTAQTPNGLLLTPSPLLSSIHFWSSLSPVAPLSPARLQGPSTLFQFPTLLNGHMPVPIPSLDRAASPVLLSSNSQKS
The method in brief: as §1

A further assay addresses T7, FEV (Homo sapiens, UniProt Q99581 1-238).
T7 sequence: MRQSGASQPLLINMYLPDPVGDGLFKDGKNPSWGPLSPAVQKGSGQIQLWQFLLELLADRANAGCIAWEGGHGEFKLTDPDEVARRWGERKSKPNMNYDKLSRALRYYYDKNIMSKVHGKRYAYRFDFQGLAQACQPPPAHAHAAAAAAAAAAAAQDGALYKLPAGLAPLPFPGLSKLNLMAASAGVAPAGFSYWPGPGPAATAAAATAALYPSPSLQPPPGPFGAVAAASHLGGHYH
The method in brief: as §1

The next assay addresses ETV5 (Homo sapiens, UniProt P41161 1-510). The method in brief: as §1
The next assay addresses T8, SPIC (Homo sapiens, UniProt Q8N5J4 1-248).
T8 sequence: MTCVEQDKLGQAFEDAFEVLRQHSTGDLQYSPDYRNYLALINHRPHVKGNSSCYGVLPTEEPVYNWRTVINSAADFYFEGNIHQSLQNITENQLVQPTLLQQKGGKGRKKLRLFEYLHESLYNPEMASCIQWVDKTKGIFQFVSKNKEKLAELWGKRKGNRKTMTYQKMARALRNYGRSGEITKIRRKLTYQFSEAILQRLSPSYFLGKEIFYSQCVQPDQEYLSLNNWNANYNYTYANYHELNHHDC
The method in brief: as §1

Another assay addresses ELF4 (Homo sapiens, UniProt Q99607 1-663). The method in brief:
as §1

A further assay deals with ETV1 (Homo sapiens, UniProt P50549 1-477). The method in brief:
as §1

Another assay addresses T9, ERF (Homo sapiens, UniProt P50548 1-548).
T9 sequence: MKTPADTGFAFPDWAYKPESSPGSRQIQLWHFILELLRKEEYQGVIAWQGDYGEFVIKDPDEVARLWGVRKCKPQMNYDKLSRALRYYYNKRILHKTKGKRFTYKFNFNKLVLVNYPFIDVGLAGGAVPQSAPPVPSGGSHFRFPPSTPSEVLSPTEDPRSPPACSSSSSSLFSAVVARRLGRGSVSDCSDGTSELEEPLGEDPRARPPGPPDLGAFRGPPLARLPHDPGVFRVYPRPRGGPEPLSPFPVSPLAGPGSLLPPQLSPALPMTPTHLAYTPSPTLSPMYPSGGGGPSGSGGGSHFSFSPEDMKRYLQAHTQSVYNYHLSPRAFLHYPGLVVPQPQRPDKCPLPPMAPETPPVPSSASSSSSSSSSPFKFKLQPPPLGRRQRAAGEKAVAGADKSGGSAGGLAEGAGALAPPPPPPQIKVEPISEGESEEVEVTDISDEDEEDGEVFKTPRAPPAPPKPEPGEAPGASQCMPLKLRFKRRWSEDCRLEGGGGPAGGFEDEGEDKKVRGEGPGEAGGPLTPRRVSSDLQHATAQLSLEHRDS
The method in brief:
as §1

In the next assay the target is T10, ETV3L (Homo sapiens, UniProt Q6ZN32 1-361).
T10 sequence: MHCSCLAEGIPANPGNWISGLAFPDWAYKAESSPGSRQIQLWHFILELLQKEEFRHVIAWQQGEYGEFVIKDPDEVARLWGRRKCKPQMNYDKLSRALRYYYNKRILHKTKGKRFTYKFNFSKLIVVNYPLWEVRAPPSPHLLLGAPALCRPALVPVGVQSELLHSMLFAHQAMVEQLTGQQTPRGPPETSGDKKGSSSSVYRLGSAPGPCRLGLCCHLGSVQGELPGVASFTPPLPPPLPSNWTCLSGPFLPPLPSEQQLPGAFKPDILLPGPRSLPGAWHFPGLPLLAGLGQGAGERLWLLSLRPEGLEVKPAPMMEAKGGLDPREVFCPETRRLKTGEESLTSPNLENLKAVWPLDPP
The method in brief:
as §1

The target of another assay is T11, ETS2 (Homo sapiens, UniProt P15036 1-469).
T11 sequence: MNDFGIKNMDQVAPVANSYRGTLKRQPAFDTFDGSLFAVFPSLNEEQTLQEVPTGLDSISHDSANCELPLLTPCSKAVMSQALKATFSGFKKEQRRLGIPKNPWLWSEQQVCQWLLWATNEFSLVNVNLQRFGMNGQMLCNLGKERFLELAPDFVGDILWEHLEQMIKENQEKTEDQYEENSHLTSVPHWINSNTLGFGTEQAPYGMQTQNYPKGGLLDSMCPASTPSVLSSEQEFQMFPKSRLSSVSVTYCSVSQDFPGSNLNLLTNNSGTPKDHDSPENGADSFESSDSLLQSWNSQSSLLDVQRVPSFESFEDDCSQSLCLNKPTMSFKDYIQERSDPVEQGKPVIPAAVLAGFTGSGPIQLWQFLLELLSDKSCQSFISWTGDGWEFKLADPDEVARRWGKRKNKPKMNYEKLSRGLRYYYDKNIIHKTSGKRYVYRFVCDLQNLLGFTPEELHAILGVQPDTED
The method in brief: as §1

A further assay deals with T12, ETV3 (Homo sapiens, UniProt P41162-2 1-143).
T12 sequence: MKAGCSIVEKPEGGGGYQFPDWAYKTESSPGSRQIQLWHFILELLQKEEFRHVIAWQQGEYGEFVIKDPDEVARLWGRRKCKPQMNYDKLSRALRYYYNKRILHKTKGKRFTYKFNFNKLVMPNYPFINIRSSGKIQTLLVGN
The method in brief: as §1

Chain of ETV5 (P41161 whole entry): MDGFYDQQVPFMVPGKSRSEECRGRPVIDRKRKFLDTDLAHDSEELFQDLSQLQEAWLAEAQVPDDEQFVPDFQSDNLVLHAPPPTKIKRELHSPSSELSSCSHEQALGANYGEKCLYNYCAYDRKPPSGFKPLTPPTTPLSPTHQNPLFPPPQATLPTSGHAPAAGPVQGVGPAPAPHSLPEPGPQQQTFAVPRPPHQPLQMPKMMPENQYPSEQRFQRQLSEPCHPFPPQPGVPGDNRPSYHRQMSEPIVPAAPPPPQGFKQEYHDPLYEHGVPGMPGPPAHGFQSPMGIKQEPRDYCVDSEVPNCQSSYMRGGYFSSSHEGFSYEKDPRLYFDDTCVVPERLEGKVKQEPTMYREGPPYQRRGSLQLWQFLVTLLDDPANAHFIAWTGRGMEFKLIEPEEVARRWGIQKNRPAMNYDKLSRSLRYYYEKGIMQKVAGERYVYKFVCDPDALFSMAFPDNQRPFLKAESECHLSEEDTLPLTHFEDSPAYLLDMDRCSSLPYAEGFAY
Chain of ETV1 (P50549 whole entry): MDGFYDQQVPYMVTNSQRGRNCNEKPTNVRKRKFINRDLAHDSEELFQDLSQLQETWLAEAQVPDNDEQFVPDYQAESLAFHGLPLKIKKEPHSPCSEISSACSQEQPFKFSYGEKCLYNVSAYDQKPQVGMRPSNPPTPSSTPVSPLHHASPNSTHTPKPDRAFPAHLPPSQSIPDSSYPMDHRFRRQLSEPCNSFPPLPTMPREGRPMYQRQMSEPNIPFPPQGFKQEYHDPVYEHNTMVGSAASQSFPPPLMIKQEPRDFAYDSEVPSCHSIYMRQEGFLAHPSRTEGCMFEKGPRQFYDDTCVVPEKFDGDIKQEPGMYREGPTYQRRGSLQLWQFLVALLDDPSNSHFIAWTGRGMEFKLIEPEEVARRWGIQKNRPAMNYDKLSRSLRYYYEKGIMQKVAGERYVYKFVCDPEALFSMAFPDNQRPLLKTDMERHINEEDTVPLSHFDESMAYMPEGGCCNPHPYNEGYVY
Chain of SPIB (Q01892 whole entry): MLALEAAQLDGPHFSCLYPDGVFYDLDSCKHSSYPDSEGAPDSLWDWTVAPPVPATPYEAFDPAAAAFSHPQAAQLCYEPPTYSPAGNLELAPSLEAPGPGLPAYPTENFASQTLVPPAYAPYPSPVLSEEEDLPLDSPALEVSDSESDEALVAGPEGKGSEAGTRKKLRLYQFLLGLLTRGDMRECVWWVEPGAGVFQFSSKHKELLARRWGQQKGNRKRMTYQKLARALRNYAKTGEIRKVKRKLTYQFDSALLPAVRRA
Chain of ELF4 (Q99607 whole entry): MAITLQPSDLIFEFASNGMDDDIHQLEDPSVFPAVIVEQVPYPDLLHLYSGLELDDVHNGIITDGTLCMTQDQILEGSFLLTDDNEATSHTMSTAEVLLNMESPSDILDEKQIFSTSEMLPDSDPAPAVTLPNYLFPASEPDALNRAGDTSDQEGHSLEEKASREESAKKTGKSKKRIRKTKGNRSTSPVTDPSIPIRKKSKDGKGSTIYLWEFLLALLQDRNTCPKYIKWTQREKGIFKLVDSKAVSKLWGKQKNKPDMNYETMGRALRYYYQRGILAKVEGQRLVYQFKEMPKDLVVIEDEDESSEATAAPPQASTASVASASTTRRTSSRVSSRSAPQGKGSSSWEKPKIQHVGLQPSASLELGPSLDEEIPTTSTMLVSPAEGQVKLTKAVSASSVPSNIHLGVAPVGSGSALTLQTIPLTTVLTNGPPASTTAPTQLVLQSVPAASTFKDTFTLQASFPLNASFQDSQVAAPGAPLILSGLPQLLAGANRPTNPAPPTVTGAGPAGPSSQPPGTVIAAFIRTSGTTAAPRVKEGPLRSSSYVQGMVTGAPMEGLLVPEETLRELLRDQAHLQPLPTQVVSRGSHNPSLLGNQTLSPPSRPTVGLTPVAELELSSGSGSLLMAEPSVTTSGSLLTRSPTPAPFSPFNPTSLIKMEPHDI

With CGGCCT, the binding signal with FLI1 is 1.22 fold enrichment (6-mer frequency, TF over GST control); with ELK1, 1.15 fold enrichment (6-mer frequency, TF over GST control); with GABPA it was 1.16 fold enrichment (6-mer frequency, TF over GST control); with ERG it was 1.17 fold enrichment (6-mer frequency, TF over GST control); in the assay with ELF1, 1.1 fold enrichment (6-mer frequency, TF over GST control); in the assay with EHF it was 1.08 fold enrichment (6-mer frequency, TF over GST control). In addition, the binding signal with SPIB is 1.02 fold enrichment (6-mer frequency, TF over GST control); with ELK3, 1.13 fold enrichment (6-mer frequency, TF over GST control); with FEV it was 1.17 fold enrichment (6-mer frequency, TF over GST control); with ETV5, 1.14 fold enrichment (6-mer frequency, TF over GST control); with SPIC it was 1.14 fold enrichment (6-mer frequency, TF over GST control); with ELF4, 1.12 fold enrichment (6-mer frequency, TF over GST control). The binding signal in the assay with ETV1 is 1.05 fold enrichment (6-mer frequency, TF over GST control); with ERF, 1.06 fold enrichment (6-mer frequency, TF over GST control); with ETV3L it was 1.07 fold enrichment (6-mer frequency, TF over GST control); with ETS2, 1.06 fold enrichment (6-mer frequency, TF over GST control); in the assay with ETV3, 1.18 fold enrichment (6-mer frequency, TF over GST control).

These data come from publication PMC7862700, “An all-to-all approach to the identification of sequence-specific readers for epigenetic DNA modifications on cytosine”.
